Test results published in PubChem BioAssay AID1851 (National Center for Advancing Translational Sciences (NCATS), 2009).
Hit rate of the full screen: of about 16,000 compounds, about 5,700 (36%) were called active. About 24% were inconclusive and are not listed. The call rests on the fitted dose curve; in most records, active means well fitted curve in the direction sought with a large enough effect; inconclusive means small, poorly fitted or top-dose-only effect, or effect the other way; inactive means no such curve, though single readings can be large or run the other way. The list shows a part of the results. Square brackets hold non-standard residues; d marks the D form. Peptide text beside a SMILES is read from it.

What follows are molecules tested against Cytochrome P450 1A2 (Homo sapiens) (UniProt P05177) (assay: Cytochrome panel assay with activity outcomes). Settings: recombinant CYP, pro-luciferin dealkylation, luminescence, p450-cyp1a2; series mostly up to 57.1 µM; activity, negative = inhibition: at the top concentration.
On the % scale 0 is the no-effect control and ±100 the full control effect.

Sequence of Cytochrome P450 1A2 (Homo sapiens) (P05177 whole entry, looked up): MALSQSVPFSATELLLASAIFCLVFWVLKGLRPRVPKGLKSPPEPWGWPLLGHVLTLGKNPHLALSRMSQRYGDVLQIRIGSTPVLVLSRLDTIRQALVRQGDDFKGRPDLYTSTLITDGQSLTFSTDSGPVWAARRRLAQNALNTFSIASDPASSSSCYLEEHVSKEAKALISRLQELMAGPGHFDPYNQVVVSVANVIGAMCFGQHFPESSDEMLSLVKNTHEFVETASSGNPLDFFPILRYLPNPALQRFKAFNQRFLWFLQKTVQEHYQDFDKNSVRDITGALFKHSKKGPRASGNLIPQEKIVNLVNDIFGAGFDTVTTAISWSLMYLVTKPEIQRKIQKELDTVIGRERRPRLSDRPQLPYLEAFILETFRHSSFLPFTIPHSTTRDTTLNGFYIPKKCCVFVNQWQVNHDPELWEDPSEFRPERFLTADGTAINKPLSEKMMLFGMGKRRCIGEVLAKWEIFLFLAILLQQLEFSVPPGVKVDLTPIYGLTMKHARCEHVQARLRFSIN

Compound | activity, negative = inhibition | AC50
NCCCCN | -17% (inactive) | –
N#Cc1ccccc1NC(=O)Nc1cccs1 | – | 7.08 µM (active)
CO[C@@H]1COC(=O)C/C=C\[C@@H](C)[C@H](OC)COC(=O)[C@H](COCc2ccccc2)NC(=O)C/C=C\[C@H]1C | -0.402% [at 11.4 µM] (inactive) | –
O=C(CSc1nc2ccccc2o1)N1c2ccccc2Sc2ccc(Cl)cc21 | – | 2.24 µM (active)
O=C(O)Cc1c[nH]c2ccc(O)cc12 | 6.6% (inactive) | –
Cc1ccnc(N2C(=O)C3C4CC(C(Br)C4Br)C3C2=O)c1 (centres undefined) | 8.01% (inactive) | –
Cc1ccc(Oc2nn[nH]n2)cc1 | -8.17% (inactive) | –
O=C(Cn1c(-c2cscn2)nc2ccccc21)Nc1cc(F)ccc1F | – | 2.51 µM (active)
CO/N=C1/c2cc(OC)ccc2O[C@@H](c2cccc(OC)c2)[C@H]1O | -7.77% [at 11.4 µM] (inactive) | –
COc1cccc(-c2nccc(NC3CCNCC3)n2)c1 | – | 6.31 µM (active)
OCCNc1nc(SCc2ccccc2)nc2sc3c(c12)CCC3 | – | 1 µM (active)
CC[C@H]1CN(C)[C@H]2Cc3c([nH]c4ccccc34)C(=O)C[C@H]1[C@H]2C(=O)OC | -10.5% [at 11.4 µM] (inactive) | –
COCCNc1ccnc(-c2c(C)noc2C)n1 | – | 2.51 µM (active)
CCCn1cnc2c(SCc3ccc(Cl)cc3)nc(N)nc21 | – | 1.26 µM (active)
CC(=O)OC[C@@H]1O[C@@H](O/N=C2/C[C@@H](O)[C@@H](O)[C@@H]3[C@@H]4C(=O)N(C5CCCCC5)C(=O)[C@H]4CC[C@@H]23)[C@H](OC(C)=O)[C@H](OC(C)=O)[C@@H]1OC(C)=O | 0.189% [at 11.4 µM] (inactive) | –
CC1CCCN(C/C=C/c2ccccc2[N+](=O)[O-])C1 (centres undefined) | – | 14.1 µM (active)
Cc1ccc(S(=O)(=O)N2CCCC(C(=O)NCCCN3CCCCC3C)C2)cc1 (centres undefined) | -8.71% (inactive) | –
CCOC(=O)C1=NO[C@@]2(C=C(Br)C3(OCCCO3)[C@H]3O[C@H]32)C1 | 1.82% [at 11.4 µM] (inactive) | –
COc1ccc(NC(=O)CSC2=NC(=O)CC(C)=N2)cc1 | -13.5% (inactive) | –
COc1ccccc1CN1CC2(CCN(S(=O)(=O)c3ccccc3)CC2)C1 | 18.1% (inactive) | –
NC(=O)NC(=O)CSc1nnc(-c2ccco2)n1Cc1ccccc1 | 3.98% (inactive) | –
CCOC(=O)n1c(=O)n(Cc2c(Cl)cccc2Cl)c2ccccc21 | – | 14.1 µM (active)

Compound | activity, negative = inhibition | AC50
Cc1cc(NC(=O)CCC(=O)N(CC2CCCO2)C(C(=O)NC2CCCC2)c2cccnc2)no1 (centres undefined) | 3.67% (inactive) | –
Cc1ccc(-n2c(SCc3ccc([N+](=O)[O-])cc3)nc3ccccc3c2=O)cc1 | 0.364% (inactive) | –
O=[n+]1c2c(n([O-])c3cc(F)c(F)cc31)CCCC2 | – | 14.1 µM (active)
COc1ccc(C(=O)N2CCC3(CCCN(Cc4ccncc4)C3)CC2)cc1 | -27.8% (inactive) | –
O=c1nc(N2CCOCC2)ccn1-c1nc(-c2ccccc2)oc1-c1ccccc1 | -15.5% (inactive) | –
c1ncc(-c2ccoc2)c(NC2CC2)n1 | – | 15.8 µM (active)
CS[C@@H](CC(=O)O)C(=O)O | 6.13% [at 11.4 µM] (inactive) | –
O=C(NCCN1CCCCC1)c1ccc(I)cc1 | – | 25.1 µM (active)
COC(=O)C(C)Sc1ccc2nnc(-c3ccc(F)cc3)n2n1 (centres undefined) | – | 0.794 µM (active)
COc1ccc2c3c([nH]c2c1)[C@H]1C[C@@H]2[C@@H](C[C@@H](O)[C@H](OC)[C@H]2C(=O)O)CN1CC3 | -1.02% [at 11.4 µM] (inactive) | –
CC[C@H](NC(C)C)[C@H](O)c1ccc(O)c(O)c1 | – | 12.6 µM (active)
N#CC1(Nc2ccc(-c3ccc(NC4(C#N)CCCC4)cc3)cc2)CCCC1 | – | 3.16 µM (active)
O=C(Nc1cnn(Cc2ccc(Cl)cc2Cl)c1)c1cc(-c2cccs2)on1 | – | 2.51 µM (active)
Cc1nn(-c2nc3ccccc3[nH]2)c(N)c1-c1ccc(Cl)cc1 | – | 5.62 µM (active)
Cc1nc(Cl)c(C#N)cc1-c1ccccc1 | – | 1 µM (active)
COc1cc(C)ccc1OCCCOc1ccccc1Cl | – | 2.51 µM (active)
CC[C@H](CN(C)C)C(=O)c1ccco1 | -9.05% [at 11.4 µM] (inactive) | –
CC(C)(C)NC(=S)Nc1ccc(Nc2ccccc2)cc1 | – | 14.1 µM (active)
CCCCCC(=O)Nc1cc2[nH]c(=O)cc(COC)c2cc1C | -12.2% (inactive) | –
OC[C@@H]1O[C@@H](n2cnc3c(SCc4ccccc4)ncnc32)[C@@H](O)[C@H]1O | -17.2% [at 2.29 µM] (inactive) | –
NCC(=O)N[C@H](CO)C(=O)O (H-Gly-[dS]-OH) | -8.79% [at 11.4 µM] (inactive) | –
Cn1cccc1C(=O)N1CCC[C@@]2(CCN(Cc3ccc(C#N)cc3)C2)C1 | 0.0918% (inactive) | –

Compound | activity, negative = inhibition | AC50
O=C(Nc1cccc(F)c1)Nc1ccccn1 | – | 2 µM (active)
CC(C)CN1CCC2(CC1)CCN(S(=O)(=O)c1ccccc1)CC2 | 8.32% (inactive) | –
CCc1c(O)c2c(c(O)c1C(C)=O)C(=O)c1c(cc(O)c(C(=O)O)c1C(=O)O)C2=O | -33.1% [at 11.4 µM] (inactive) | –
O=C(Nc1cccc(F)c1)N1CCC2(CC1)CCN(C(=O)c1cnccn1)CC2 | 4.45% (inactive) | –
CC(C)C(=O)Nc1cc2c(cc1C(=O)c1ccccc1)OCCO2 | – | 14.1 µM (active)
COc1ccc2c(OC)c3ccoc3nc2c1OC | – | 0.0794 µM (active)
COc1ccc(/C(C)=N/NC(=O)c2ccc(CSc3cccc4cccnc34)cc2)cc1OC | – | 11.2 µM (active)
CN(C(=O)C(Cl)Cl)c1ccc(OC(=O)c2ccco2)cc1 | -3.35% [at 25.6 µM] (inactive) | –
COCCN(C(=O)Nc1ccc(OC)cc1OC)C1CCN(C(C)=O)CC1 | -16.2% (inactive) | –
N#Cc1c(-c2ccc(Cl)cc2)nc2n(c1=O)CCCS2 | – | 1.41 µM (active)
COc1ccc2c(c1)Cc1sc(NC(=O)c3ccco3)nc1-2 | – | 3.16 µM (active)
Cn1ncc2c(NCCc3ccccc3)nc(Cl)nc21 | – | 2.51 µM (active)
Cn1c(CCNC(=O)c2ccccc2Cl)n[nH]c1=S | -6.55% (inactive) | –
Cc1ccc(C)c(C(=O)CN2C(=O)c3ccccc3S2(=O)=O)c1 | -17.5% (inactive) | –
Cc1cccc(C(=O)N2CCC(c3nc(-c4ccc(S(=O)(=O)N5CCOCC5)cc4)no3)CC2)c1 | 1.35% (inactive) | –
CN(C)c1ncnc2ccc(-c3ccoc3)cc12 | – | 0.794 µM (active)
Cc1oc(C(C)(C)C)cc1C(=O)Nc1cccc(/C=C/C(=O)O)c1 | -11.6% (inactive) | –
Cc1nn(C(=O)CN2C(=O)c3ccccc3C2=O)c(C)c1Br | -9.22% (inactive) | –
Cc1ccc(OCCCC(=O)NCc2ccco2)cc1 | – | 14.1 µM (active)
Cc1noc(C)c1-c1nc(N2CCN(C)CC2)c2ccccc2n1 | – | 0.316 µM (active)
